Results taken from the supplement of paper PMC10338343.
± gives the standard deviation. Over roughly 5,500 sequences, “pre-steady-state target cleavage rate” has its median near 0.1; the highest 2% begin near 0.64. The full list was thinned out, with the highest values kept by preference.

Test system: MIWI (PIWIL1) piRISC loaded with piRNA #2 (30 nt)
Assay: pre-steady-state target cleavage rate (min^-1); MIWI and MILI are mouse PIWI proteins and EfPiwi is from a freshwater sponge; tags in brackets are library labels; higher = faster piRNA-guided slicing of the target
Settings: guide: piRNA #2 5'p-UUAGGUAACCCAGUAGAUCCAGAGGAAUUC; auxiliary factor: 500 nM mouse GTSF1
Method: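 Cleave-'n-Seq: a library of target RNAs (target site embedded in constant flanks, ACAGCATTCCGCGTTAGTGATATCCG... 5' flank; DNA-blocked outside the site) at 0.1 nM was incubated with 1 nM active mouse MILI or MIWI piRISC (synthetic 5'-monophosphorylated piRNA guide) with or without 500 nM mouse GTSF1 at 33 °C for 1 min to 16 h. Uncleaved targets were sequenced and normalised to non-target controls, and the pooled three trials were fitted to a burst-and-steady-state model to give the pre-steady-state cleavage rate (min^-1; k3 is constrained to at most 1e-4). Sequence is the target site only; target names encode pairing extent (gX:gY) and contiguous / 1-mismatch / 2-mismatch / bulge geometry. Fits with R² ≤ 0 are excluded.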

Sequence	pre-steady-state target cleavage rate
CAAUUCCACUGGAUCUACUGGGUUACGUAA	0.419 ± 0.081
CUUAAGCUCCUGGAUCUACUGGGUUACCUAA	0.181 ± 0.021
GAAUUCCUCUGGAUUACUGGGUUACCUAA	0.413 ± 0.04
CAAUUCCACUGGAACUACUGGGUUACCUAA	0.408 ± 0.042
CUUUUCCUCUGGAUCUACGGGUUACCUAA	0.0476 ± 0.0059
GUAUACCUCUGGAUCUACUGGGUUACCUAA	0.642 ± 0.23
CAAAUCCUCUGGAUCUACUGGGUUACGUAA	0.555 ± 0.064
CAAUUCCUCUGGCUCUACUGGGUUACCUAA	0.66 ± 0.04
CUAUUCCUCUCGAUCUUCUGGGUUACCUAA	0.803 ± 0.07
CUUAAGGUCUGGAUCUUCUGGGUAACCUAA	0.0193 ± 0.011
CAAUUCCUCUGAGAUCUACUGGGUUACCUAA	0.545 ± 0.057
CUUAAGGAGAGGAUCUACUGGGUUACCUAC [g2:g20:cont:t1C]	0.0183 ± 0.0054
CUUAAGGUCUGGAUCUACUCGGUUACCUAA	0.0416 ± 0.02
CUUUUCCUCUGGAUCUACUGAGUUACCUAA	0.727 ± 0.048
CUUAACCUGUGGAUCUACUGGGUAACCUAA	0.0751 ± 0.013
CUUAUCCUCUGGAUCUACUGGGUUACCAUA	0.497 ± 0.069
CAAUUCCUCUGGGUCUACUGGGUUACCUAA	0.562 ± 0.037
GAAUUCCUCACGAUCUACUGGGUUACCUAA	0.697 ± 0.051
CUUUACCUCUGGAUCUACUCGGUUACCUAA	0.0688 ± 0.0087
CAAUUCGACUGGAUCUACUGGGUUACCUAA	0.357 ± 0.05
CUAUUCCUCUGGAACUUCUGGGUUACCUAA	0.299 ± 0.036
CUAAUCCUCUGGUUCUACUGGGUUACCUAA	0.755 ± 0.048
CUAUUCCUCUCGAUCUACUGGGUUACCAAA	0.711 ± 0.047
CUUAUCGUCUGGAUCUACUGGGUUACCUUA	0.295 ± 0.066
CUAUUCCUCUGGAUCUACUGGGUUACCUAA [g2:g28:cont:t1A]	0.388 ± 0.062

Sequence	pre-steady-state target cleavage rate
CAAUUCCUCUCGAUCUACAGGGUUACCUAA	0.546 ± 0.038
CUUAACCUCUGAAUCUACUGGGUUACCUAA	0.158 ± 0.019
CUUUUCCACUCGAUCUACUGGGUUACCUAA	0.547 ± 0.033
CAAUUCCUCUCGAUCUACUGGGUAACCUAA	0.476 ± 0.058
CAAAUCCUCAGGAUCUACUGGGUUACCUAA	0.754 ± 0.059
GAAUUCCUCUGGAUCUACUGGGUUUGGUAA	0.244 ± 0.061
CUUUUCCUCUCGAUCUACUGGGUUACCUAA	0.602 ± 0.04
CUUAACCUCUGGAUCUACUCGGUUACCUUA	0.052 ± 0.011
CAAUUCCUCUGGUUCUACUGGGUAACCUAA	0.162 ± 0.032
CUUAUCCUCUGGAACUACUGGGUUACCUUA	0.254 ± 0.03
CAAUUCCUCUGGAUCUACUGGGUUAACUAA	0.386 ± 0.098
CUAUUCCACUGGAUCUACUGGGUUACGUAA	0.481 ± 0.066
CUUAAGGUGACGAUCUACUGGGUUACCUAA	0.0052 ± 0.0036
CUUAUCCUCUGGAUCUACUGAGUUACCUAA	0.779 ± 0.05
CUUAAGCUCUCGAUCUACAGGGUUACCUAA	0.185 ± 0.012
GAUUUCCUCAGGAUCUACUGGGUUACCUAA	0.459 ± 0.046
GAAUUCCUCUGGAUCUACUCGGUUACGUAA	0.155 ± 0.021
GAAUUCCUCUGGAUCUACUGGGUUACCAUAA	0.383 ± 0.049
CUUUUCCUCUCGAUCUACUGGGUUACGUAA	0.746 ± 0.034
CUAUACCUCUGGAUCUACUGGGUUACGUAA	0.674 ± 0.032
CUUUUCCUCUGGAUCUACUGGGUUACCAUAA	0.422 ± 0.047
CUUAACCUCUGGAUAUACUGGGUUACCUAA	0.552 ± 0.042
CUUAACCUCUCGAUCUACUGGCUUACCUAA	0.173 ± 0.016
CUUAACCUCUGGUUCUACUGGCUUACCUAA	0.112 ± 0.014
CUUUUCCUCUGGAUCUACUGCGUUAGCUAA	0.142 ± 0.048

Sequence	pre-steady-state target cleavage rate
CAAUUCCUCACCAUCUACUGGGUUACCUAA	0.573 ± 0.069
CUUAUCCUCUGGAUCUUCUGGGUAACCUAA	0.0522 ± 0.013
GAUUUCCUCUCGAUCUACUGGGUUACCUAA	0.66 ± 0.067
CUUAAGGACGGAUCUACUGGGUUACCUAA	0.0543 ± 0.039
CUAUUCCUCUGGCUCUACUGGGUUACCUAA	0.612 ± 0.042
CUUAAGCUCUGGAUCUACUGGCUUACCUAA	0.0576 ± 0.012
CUAUUCCUCUGGAUCUACUGGUGUUACCUAA	0.00505 ± 0.0032
CUUAAGGACUGGAUCUACUGGGUUACCAUAA	0.051 ± 0.039
CUUUUCCUCUGGAUCUACUGCGUUACCUAA	0.527 ± 0.057
CAAUUCCUCUCGUUCUACUGGGUUACCUAA	0.82 ± 0.071
CUUUUCCUCUGGAUCUACUGGUUACCUAA	0.0817 ± 0.016
CUUUUCCUCUGGAUCUACUGGGUUACAUAA	0.738 ± 0.042
CUAUUCCUCUGGAUCUACUGGGUUACCAUAA	0.553 ± 0.069
CUUAACCUCUCGUUCUACUGGGUUACCUAA	0.401 ± 0.044
CAAUUCCUCUCGAUCUACUCGGUUACCUAA	0.22 ± 0.022
CUUAUCCUCUGGAUCUUCUGGGUUACCUUA	0.289 ± 0.053
GAAUUCCUCUUGGAUCUACUGGGUUACCUAA	0.402 ± 0.042
CUUAAGCUGUGGAUCUACUGGGUUUCCUAA	0.0403 ± 0.019
CAAUUCCUCUCGAUCUACUGGGUUACGUAA	0.885 ± 0.061
CUUUUCCUCUGGAUCUACUGGGUAACCAAA	0.13 ± 0.034
CUUAAGGACUCGAUCUACUGGGUUAGCUAA	0.00705 ± 0.0047
CUUAUCCUCGUGGAUCUACUGGGUUACCUAA	0.161 ± 0.032
CUUAAGGAGAGGAUCUACUGGGUUACCUCA	0.012 ± 0.0055
GAAUUCCUCUGGAUCUACUGAGGUUACCUAA	0.00556 ± 0.0037
